# Compounds with a hit are over-represented: about 17% of the library has one in this group of screens.
# ATXN viability – viability counter-screen for ATXN expression inhibitors; Potency, µM (series often up to 56.7 µM), hits mostly cytotoxic; 0.49% of 400,000 active; S2 cells (HEK-293 line with an ATXN2-luciferase reporter) viability, CellTiter-Fluor protease fluorescence, 24 h; further: nearly all actives have a fitted effect of over 40% in size
# ATXN2 expr inh – inhibitors of ATXN2 expression. Potency, µM (titrated, usually from 57 µM), for inactives: top-dose activity change, negative = inhibition, usual class: inhibitors. HEK-293 ATXN2-luciferase reporter, luminescence, 24 h. AID 1745845. 0.72% of 360,000 active; further: on the % scale 0 is the no-effect control and ±100 the full control effect; nearly all actives have a fitted effect of over 55% in size
#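 qHTS (up to 57 uM final) was run with 24 h compound exposure of reporter cells at 37 °C. Each well was multiplexed: SteadyGlo luminescence measured ATXN2-luciferase expression after a fluorogenic Gly-Phe-AFC viability readout (25 uM final).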
# DT40 TDP1 no CPT – qHTS for Inhibitors of human tyrosyl-DNA phosphodiesterase 1 (TDP1): qHTS in cells in absence of CPT | DT40 Tdp1-/- hTDP1 cells, no CPT, ATP luminescence, 48 h | Potency, µM (series often up to 46.2 µM), for the others: top-dose activity change, negative = growth inhibition, most hits filed as inhibitors | 15% of 420,000 active | AID 686978, 2013; further: on the % scale 0 is the no-effect control and ±100 the full control effect; nearly all actives have a fitted effect of over 55% in size
#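 Growth kinetics read by CellTiter-Glo luminescence after ≥48 hr at 37 °C. Cells: DT40 Tdp1-/- stably carrying human TDP1, 400 per well, compound exposure in the absence of CPT (DMSO vehicle).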
# HepG2 viability – counter-screen for TGF-b inhibitors: cytotoxicity in HepG2 cells | HepG2 CAGA-GFP viability, ATP luminescence, 18 h | Potency, µM (titrated, usually from 46.1 µM), inactives show top-dose activity change, negative = cytotoxicity, most hits filed as cytotoxic | 0.76% of 410,000 active
#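 HepG2 CAGA-GFP cells (1000/well, DMEM with 1% FBS) received compound, then TGF-beta at 500 pg/mL final, and were incubated 18 hours at 37 degrees C. Viability was read by CellTiter-Glo luminescence. Media-only wells were set as complete cell-killing and DMSO as no toxicity.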
# TGFb inhibitor – inhibitors of TGF-b signaling. HepG2 CAGA-GFP TGF-b/SMAD3 reporter, GFP fluorescence, 18 h; TGF-beta stimulated, 500 pg/mL final. Potency, µM (series often up to 46.1 µM), for inactives: at the top dose activity, negative = inhibition, most hits filed as inhibitors. 1.2% of 410,000 active. AID 588855; further: on the % scale 0 is the no-effect control and ±100 the full control effect; nearly all actives have a fitted effect of over 65% in size
#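 HEPG2 CAGA-GFP, 1000 cells/well; 2 h settle, 37 C; cpd via pin tool; TGF-b 500 pg/mL final; 18 h, 37 C; GFP imaging ex488/em500-530; %Activity normalised to -TGF-b and +DMSO controls; CRC fit, curve class.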
# TDP1 cell CPT – DT40-hTDP1 cell growth loss with CPT | chicken DT40 Tdp1-/-;hTDP1 cells + 20 nM CPT, ATP luminescence, 48 h | Potency, µM (highest dose often 46.2 µM), for the others: at the highest dose activity change, negative = growth inhibition, actives largely listed as inhibitors | 12% of 420,000 active; further: on the % scale 0 is the no-effect control and ±100 the full control effect; nearly all actives have a fitted effect of over 55% in size
#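 Cell growth measured by CellTiter-Glo luminescence after a minimum 48 h, 37 C compound exposure with 20 nM CPT in Tdp1-knockout DT40 cells stably expressing hTDP1, seeded 400/well; qHTS titration format.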
# Numbers without * were called inactive; i = inactive; u = inconclusive; x = no result given; [ ] = another dose, or the depositor's remark. The call rests on the fitted dose curve; in most records, active means well fitted curve in the direction sought with a large enough effect; inconclusive means small, poorly fitted or top-dose-only effect, or another doubt; inactive means no such curve, though single readings can be large; an effect the other way counts as inactive or inconclusive. Potency means the concentration at half of the fitted maximal effect.
SMILES,ATXN viability,ATXN2 expr inh,DT40 TDP1 no CPT,HepG2 viability,TGFb inhibitor,TDP1 cell CPT
CCn1c(=N)c(C(=O)NC2CCCC2)cc2c(=O)n3cc(C)ccc3nc21,i,3%,1%,7%,u,-6%
CCCCNC(=O)O[C@H]1C[C@@H]2CCN3C(=O)CCC[C@H]([C@H]1CC)[C@H]23,i,6%,-7%,4%,19%,-6%
COc1cc(NC(=O)c2cccc(S(=O)(=O)N3CCCCC3)c2)cc(OC)c1OC,i,-20%,u,-21%,-1%,23µM*
Cc1ccc(C(=O)NC(=S)Nc2cccc(NC(=O)c3ccccc3)c2)cc1[N+](=O)[O-],i,13%,16µM*,-22%,u,u
O=c1/c(=C\c2cccnc2)sc2nc3ccccc3n12,i,38%,u,-2%,-2%,-11%
Cc1cc(C)c2nc3nc(C)c(C)cc3c(N)c2c1,x,u,6.5µM*,0%,u,8.2µM*
O=C(Cn1c(=O)oc2cc(S(=O)(=O)N3CCCCCC3)ccc21)Nc1cccc(C(F)(F)F)c1,x,x,9.2µM*,-25%,-3%,8.2µM*
Cc1cccc(-n2c(C)nc3c(cnn3-c3ccc(F)cc3)c2=O)c1,i,5%,9.2µM*,-21%,-10%,18µM*
CC(=O)C1=C(C)NC(SCC(=O)c2ccccc2)=C(C#N)C1CC(C)C (centres undefined),i,10%,16µM*,3%,-7%,u
N#Cc1cccc(C#N)c1Oc1ccc(S(=O)(=O)Nc2ccc(Cl)cc2)cc1,i,x,16µM*,-12%,u,-62%
COc1ccc(CCn2c(C)cc(C(=O)CSc3nnc(N)s3)c2C)cc1,i,-27%,u,-19%,16%,u
CC(=O)Nc1ccc(NS(=O)(=O)c2ccc3c(c2)CC(C)N3C(=O)C2CCC2)cc1 (centres undefined),u,-10%,u,3%,0%,u
CC1CCCCN1S(=O)(=O)c1ccc(S(=O)(=O)N2CCCC2)cc1 (centres undefined),i,4%,11%,7%,18%,u
Clc1ccc(CSc2nc(NCCc3ccccc3)c3ccccc3n2)cc1,x,x,6.5µM*,-2%,0%,9.2µM*
Cc1nn(-c2ccc(Cl)cc2)c(Cl)c1/C=N/NC(=O)c1ccc(NS(=O)(=O)c2cccs2)cc1,i,-21%,18µM*,-13%,u,18µM*
COc1ccccc1C(=O)NC(=S)Nc1ccc(NC(=O)c2cccs2)cc1,u,-15%,-5%,2%,-6%,-30%
O=C(O)C1CCC(N2C(=O)c3cccc([N+](=O)[O-])c3C2=O)CC1 (centres undefined),i,3%,5%,6%,u,-3%
CCCCCn1c(N2CCC(Cc3ccccc3)CC2)nc2c1c(=O)[nH]c(=O)n2C,x,u,u,11µM*,u,7.3µM*
CC(C)c1ccc(C(=O)CSc2n[nH]c(-c3ccncc3)n2)cc1,i,14%,u,2%,29%,-27%
CCN(CC)Cc1cc2[nH]c3c4ccc(Cl)cc4ncc3c2cc1OC,i,x,5µM*,-43%,-21%,3.2µM*
CCSc1nnc(NC(=O)[C@@H](NC(=O)c2ccccc2)C(C)C)s1,i,2%,-27%,8%,5%,-2%
O=C(Nc1cccc(S(=O)(=O)N2CCCCC2)c1)c1c2c(nc3ccccc13)CCN(Cc1ccccc1)C2,i,4%,18µM*,-5%,u,21µM*
Cc1ccc(S(=O)(=O)c2nnn3c2nc(N2CCN(c4ccc(F)cc4)CC2)c2cc(Cl)ccc23)cc1C,i,5%,-9%,10%,-3%,-11%
O=C(NCc1cccs1)C1Cc2c(-c3ccccc3Oc3ccccc3)ccnc2O1 (centres undefined),u,-20%,u,-9%,7%,u
Cc1cccc(-c2nc(SCC(=O)NCc3ccco3)c3c(=O)n(C)c(=O)n(C)c3n2)c1,i,3%,-21%,-1%,1%,-24%
COc1ccc(OC)c(NS(=O)(=O)c2ccc3c(c2)CCCN3C(=O)C2CCC2)c1,i,-3%,u,-25%,-12%,23µM*

# From PubChem BioAssay
